Reference: PubChem BioAssay AID743402 (Broad Institute, 2014)
Screen size: about 1,200 compounds; about 140 (12%) were called active.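 Rule for the calls: active = fitted curve falls past -35% activity change at a dose under twice the top valid dose, in every replicate test; inconclusive = replicate tests disagree on the call; inactive = the rest, including activity in the opposite direction.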 The list is a sample of the results.

Test: restoration of mutant CFTR halide transport – FRT cells, YFP quenching, cherry-pick, dose response (AID 743402);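 note: compounds act as correctors raising surface CFTR-F508del before acute activation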
Conditions: FRT CFTR-F508del YFP iodide quenching, 24 h, channel opened with forskolin and a potentiator; series mostly up to 26 µM; activity change, negative = more quenching (active): at the top concentration

Activity change, negative = more quenching (active), inactive:
OC[C@@H]1CN(Cc2ccc(-c3ccccc3)cc2)C[C@H](n2cnc3c(NC4CC4)ncnc32)O1 6.46%
COc1ccccc1NC(=O)CSc1ccc(-c2ccccn2)nn1 -3.33%
COc1ccccc1N=C1SC(C(=O)Nc2cccc(Cl)c2Cl)C(N)=C1C(N)=O (centres undefined) 9.13%
CC(C)C[C@H]1CN([C@@H](Cc2ccc(O)cc2)CN2CCC[C@H]2CN2C(=O)C(=O)NC[C@@H]2Cc2ccccc2)C(=O)C(=O)N1CC1CCCCC1 33.5%
CCC(=O)N1CC2(CCN(Cc3ccc(Cl)cc3)CC2)c2c(n(C)c3cc(OC)ccc23)[C@H]1CO -6.91%
COC(=O)C1=CN(c2ccc(OC)cc2OC)C(N)=C(C#N)C1c1ccccc1F (centres undefined) 6.46%
CCCC(=O)NC(c1ccc(Cl)cc1)c1ccc2cccnc2c1O (centres undefined) 3.12%
Cc1cccc(NC(=S)N/N=C/c2cccc(O)c2)c1C 0%
Cc1cnc(NC(=O)c2ccc3c(c2)OCCO3)s1 -20%
Cc1cc(Br)cc(/C=N/NC(=O)c2ccc3c(c2)OCO3)c1O 13.3%
O=C(Cc1ccc(Br)cc1)NCc1ccccc1 -3.12%
Cc1nc(N)[nH]c(=O)c1CCCNS(=O)(=O)c1ccc([N+](=O)[O-])cc1 11.5%
CC(C)CN(CCCNC(=O)CN1C(=O)CSc2ccc(S(=O)(=O)N3CCOCC3)cc21)CC(C)C 6.25%
CCN(CC)C(=O)c1oc2ccc(S(=O)(=O)N3CC(C)CC(C)C3)cc2c1C (centres undefined) 17.5%
O=C(N=Nc1c(O)[nH]c2ccc(Br)cc12)c1ccccc1-n1cccc1 -13.3%
Cn1cccc1/C=C1\SC(=Nc2cccc(O)c2)NC1=O 8.28%
Cc1ccc(C2NC(=O)c3ccccc3N2)c(C)c1 (centres undefined) 3.33%
Cn1cc(C(=O)N/N=C/c2ccc3c(c2)OCO3)c2ccccc21 -10%
COc1cc(OC)c2c(-c3cccc(-c4cccc(N)c4)c3)cc(=O)oc2c1 -3.33%
CC(C)Nc1ccc(Nc2ccnc3cc4ccccc4cc23)cc1 -20%
CCCNC(=O)N1CC2(CN(S(=O)(=O)c3cccc(OC)c3)C2)c2c(n(C)c3cc(OC)ccc23)[C@H]1CO 12.3%
CN1c2ccc(-c3ccc(F)cc3)cc2[C@H]2[C@H](CCN2S(=O)(=O)c2cccc(F)c2)[C@@H]1CO -28.6% [at 9 µM]
Cc1ccccc1S(=O)(=O)N1C[C@@H]2N[C@H](C1)C2c1ccc(-c2cccc(C#N)c2)cc1 (some centres undefined) 0%
Cc1cccc(S(=O)(=O)N2C[C@H]3[C@@H](c4ccccc42)[C@H](CO)N3CC2CCCC2)c1 6.46%
COc1cccc(-c2ccc([C@H]3[C@@H](CO)N(C(=O)c4ccccn4)[C@H]3C#N)cc2)c1 19.3%
COc1ccc(-c2ccc3c(c2)[C@H]2[C@H](CCN2S(=O)(=O)c2ccc(OC)cc2)[C@H](CO)N3C)cc1 -31.2% [at 8 µM]
Cc1ccc(C)c(C2NC(=O)c3ccccc3N2)c1 (centres undefined) -3.85%
COC(=O)CSC1=C(C#N)C(c2ccc(C)o2)CC(=O)N1 (centres undefined) -3.33%
COc1ccccc1CNC(=O)Nc1nc(C(N)Cc2ccc(Cl)cc2)cs1 (centres undefined) -13.3%
CN(C)CCCN(C(=O)c1ccco1)c1nc(-c2ccc(Cl)cc2)cs1 -3.85%
O=C(CCc1ccccc1)NCC(c1ccco1)N1CCc2ccccc21 (centres undefined) -6.46%
CCOC(=O)c1oc2ccc(S(=O)(=O)n3nc(-c4ccccc4)cc3N)cc2c1C 5.42%
Cc1ccc(C(=O)N/N=C/c2cc(Br)ccc2O)cn1 16%
Cc1ccc(-c2ccc3c(c2)O[C@H](CN(C)Cc2ccccn2)[C@@H](C)CN([C@@H](C)CO)S3(=O)=O)cc1 3.57%
O=[N+]([O-])c1ccc(N=Nc2c(Cl)cc(O)cc2Cl)cc1 18.8%
COc1ccc(OC)c2[nH]c(C(=O)N/N=C/c3ccccc3O)cc12 3.12%
Cc1ccc(-c2ccc3c(c2)O[C@@H](CN(C)Cc2ccccn2)[C@H](C)CN([C@H](C)CO)S3(=O)=O)cc1 -7.14%
Cn1c(C(=O)c2ccccc2[N+](=O)[O-])nc2ccccc21 -22.1%
Cc1cccc(N2CCN(S(=O)(=O)c3cc(-c4cc(C)no4)ccc3C)CC2C)c1 (centres undefined) -1.61%
C[C@@H]1CN([C@H](C)CO)S(=O)(=O)c2ccc(-c3ccccc3)cc2O[C@H]1CN(C)Cc1ccccn1 8.74%
COc1ccc(-c2ccc3c(c2)[C@H]2[C@H](CCN2S(=O)(=O)c2ccc(OC)cc2)[C@@H](CO)N3)cc1 -10.7% [at 23.5 µM]
O=C(C[C@@H]1CC[C@H]2[C@@H](COC[C@H](O)CN2Cc2ccc3c(c2)OCO3)O1)Nc1ccc(-c2ccccc2)cc1 21.4% [at 2.85 µM]
COc1cc2c(-c3ccccc3)c(C)oc2cc1/C=N/NC(N)=S -6.67%
Cc1ccc(/C=N/NC(=O)c2c(-c3ccccc3)noc2C)c(O)c1 12.9%
CO/N=C\CC(=O)Nc1ccc(Cl)cc1Cl -3.12%
CCOc1cc(/C=N/NC(=O)N/N=C/c2ccc(O)c(OCC)c2)ccc1O -6.46%
COc1ccc(C2c3ccc4ccccc4c3Oc3ncn(CCCO)c(=N)c32)cc1OC (centres undefined) -6.46%
CCOC(=O)c1c(NC(=O)C(=O)N/N=C/c2ccccc2O)sc2c1CCCCC2 0.208%
O=c1c2ccccc2oc2cc(-c3ccc4[nH]ccc4c3)ccc12 -16.7%
O=C(NCCOc1ccccc1F)c1cc([N+](=O)[O-])ccc1N1CCOCC1 23.3%
CCOc1ccc(C(=O)COC(=O)Cc2n[nH]c(=O)c3ccccc23)cc1 0%
O=C1c2cccc3c(O)ccc(c23)C(=O)N1c1ccc(Cl)cc1 -29%
CCN1C(=O)c2cccc3c(S(=O)(=O)N(C(C)=O)c4ccc(OC(C)=O)cc4)ccc1c23 4.17%
C/C(=N\Nc1ncnc2sc(C)c(C)c12)c1ccccn1 -20%
Cn1cccc1/C=C1\SC(=Nc2ccccc2)NC1=O -16.7%
CCc1cc(-c2nnn(CCC3COCCO3)c2CC)ccc1-c1cn(Cc2ccc3ccccc3c2)nn1 (centres undefined) 6.67%
COc1cc(NC(=O)c2csc(N)n2)cc(C(=O)Nc2cccc(C(F)(F)F)c2)c1 12.5%
O=C(C1CCCCC1)N1CC(=O)N2[C@@H](CO)[C@H](c3ccc(C#Cc4cccc(F)c4)cc3)[C@@H]2C1 -14.3%
CC1=Nc2cc(C(=O)NCC3CCCO3)ccc2Sc2ccc(C)cc21 (centres undefined) 6.46%
COc1ccccc1NC(=S)N(Cc1ccco1)Cc1cc2cc(C)cc(C)c2[nH]c1=O -13.3%
CC(=O)O[C@H]1C(=O)[C@]2(C)[C@H]([C@H](OC(=O)c3ccccc3)[C@]3(O)C[C@H](OC(=O)[C@H](O)[C@@H](NC(=O)c4ccccc4)c4ccccc4)C(C)=C1C3(C)C)[C@]1(OC(C)=O)CO[C@@H]1C[C@@H]2O 12.7%
COc1cc2c(cc1OC)C(C)N(C(=O)Nc1cc(C)cc(C)c1)CC2 (centres undefined) 0%
C=CCN1c2ccccc2[C@]23C[C@@H](C(=O)OC)N(C(=O)c4cccs4)C2=NC(C(=O)OC)=C(C(=O)OC)[C@H]13 6.67%
C[C@H]1CN([C@@H](C)CO)C(=O)Cc2cc(NC(=O)Nc3ccc(C(F)(F)F)cc3)ccc2O[C@H]1CN(C)S(=O)(=O)c1ccccc1 7.14%
O=C(N/N=C\c1c(O)ccc2ccccc12)c1cncc(Br)c1 -33.3%
C[C@H]1CN([C@@H](C)CO)S(=O)(=O)c2ccc(C#Cc3ccc(F)cc3)cc2O[C@H]1CN(C)C(=O)NC1CCCC1 10.7%
COc1ccc(OC)c(Nc2cc(C)nc3ccc(C)cc23)c1 -17.9%
C[C@H]1CN([C@@H](C)CO)S(=O)(=O)c2ccc(-c3ccc(C#N)cc3)cc2O[C@@H]1CN(C)Cc1ccccn1 -1.72%
Oc1ccc2ccccc2c1C=NNc1ccccn1 -13.3%
Cc1cccc(Nc2nc(N)nc(-c3oc4ccccc4c3C)n2)c1 3.33%
CCOC(=O)c1ccc(Nc2sc(C(=O)c3cccc([N+](=O)[O-])c3)c(N)c2C#N)cc1 -6.25%
CCc1ccc(-c2nc(C(N)=O)c3[nH]c(=O)n(-c4ccccc4OC)c3n2)cc1 -12.9%
Nc1sc(-c2ccccc2)cc1-c1n[nH]c(=S)n1C1CCCCC1 0%
Cc1ccc(C)c(CSc2nc3[nH]ncc3c(=O)[nH]2)c1 5.42%
